# Measurements published in PubChem BioAssay (NCI).
# Compounds without any hit were thinned out: in the full panel of roughly 83,000, 20% have a hit.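 The test compound was applied at a single concentration to cells in 96-well plates for 48 hours, and percent growth was recorded.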 The source made the active and inactive calls. How the source made its calls: active means growth percent below 10; inactive means the rest.
# Test system: MDA-MB-468 breast
# Assay: NCI-60 one-dose screen, 48 h (100 = growth as untreated, 0 = no growth, -100 = all killed)
# Conditions: 10 µM unless noted
row,SMILES,growth
1,COc1cc(NC(=O)c2cc3ccccc3nc2Nc2ccc(F)cc2)cc(OC)c1OC,-0.996% (active)
2,C#CC(O)c1ccccc1 (centres undefined),110% (inactive)
3,Cc1ccc(C(=O)C(Br)C(Br)c2ccccc2)cc1 (centres undefined),42.8% (inactive)
4,O=C1CC(SC(=S)C2CCCC2=O)C(=O)N1 (centres undefined),106% (inactive)
5,O=C1Nc2cc(-c3ccc(NC(=O)c4ccccc4)cc3)ccc2/C1=C/c1ccc[nH]1,2.14% (active)
6,C[C@]12CC[C@H]3[C@@H](CC[C@H]4C[C@@H](O)CC[C@@]43C)[C@@H]1CC(=O)C2,113% (inactive)
7,C[C@H](NC(=O)[C@@H]1CSSC[C@@H](NC(=O)Cc2nc3ccccc3cc2O)C(=O)NCC(=O)N1C)c1ccccc1,17.5% (inactive)
8,Cc1ccc(-c2nc(N3CCN(C(=O)c4ccc(OC(F)(F)F)cc4)CC3)c3ccccc3n2)cc1,93.8% (inactive)
9,COc1cnc2c(c1)C(=O)c1c-2n(CCCNC(C)C)c(=O)c2cc([N+](=O)[O-])ccc12,-55.8% (active)
10,NC(CSC(c1ccccc1)(c1ccccc1)c1ccccc1)C(=O)NCC(=O)O (centres undefined),55% (inactive)
11,C=C(C)[C@@H]1CC[C@]2(C(=O)NCCCCCN(CCC#N)CCC#N)CC[C@]3(C)[C@H](CC[C@@H]4[C@@]5(C)CCC(=O)C(C)(C)[C@@H]5CC[C@]43C)[C@@H]12,103% (inactive)
12,c1ccc(-c2[nH]c3ccccc3c2-c2ccccc2)cc1,84.1% (inactive)
13,O=C1CC(=O)N(C(=O)c2nn(-c3ccc(Cl)cc3)cc2O)N1,62.4% (inactive)
14,COc1ccc(Nc2c3ccccc3nc3ccccc23)cc1,14.1% (inactive)
